In paper PMC12864922, “TDP-43 directly inhibits mRNA accumulation in neurites through modulation of mRNA stability” one finds binding signal data, which are given here for ten molecules.

B1: ENSMUSG00000034801.21|Sos2 (ssRNA)
RNA: GGGAGUUCUACAGUCCGACGAUCGCUUCGAUAUCCGCAUGCUAGCCCUCUCCACGGAUUCCACGCAGCUGUCACUUGCUCAGCUCCAGUCACAGCAGCCUUGCUCAUCUUCCAGCUCCUCCUGUCCCACCAAGGCAGAAUUCAAGCCCUCUCUUACCAAAGCUGCCACCAAAGACUUACAAACGGGAGCUUUCCCACCCGCCACUGUAUAGACUGCCUCUGCUGGAAAAUGCAGAAACUCCUCAAUGACCUUGGCCAUAUGUAGUCAUUGACACUGGAAUAGUAUUUGUAAAGGUUUUUAAUUCUCUUGCGGUCGCACUAGUGUGGAAUUCUCGGGUGUCAAGG
B2: ENSMUSG00000042529.183|Kcnj12 (ssRNA)
RNA: GGGAGUUCUACAGUCCGACGAUCGCUUCGAUAUCCGCAUGCUAGUUUAAUCUUUCCCUACUGCCCUAAGUCCACUCAUGAAGCUCCCCAGGCCCUUCUGAGAUUGCAGAGGCUGCUUGCUCAUAGCCAUGACCCUGCCUGCUUUUGUCCCACACUGCUGGGGCAGGAUGAUGAAGCCCUGCUGGUCCCAGCCAGUCAUCUCCUGCUGGAAGGCAGAGUCUAGGGGAGAAGAGAAACACCCCCACCCCCACCCCUAUCCCGCACCAGCCCCCUGCCACCAUAGAGAUAGACCAGAGAAAUGUCACUCUUGCGGUCGCACUAGUGUGGAAUUCUCGGGUGUCAAGG
B3: ENSMUSG00000061578.815|Ksr2 (ssRNA)
RNA: GGGAGUUCUACAGUCCGACGAUCGCUUCGAUAUCCGCAUGCUAUGGGACUCUUUUUAUGAGGAACCAGUCCUGUUGAAUCGGGGUGCUCUGUAUUAGUUAUUUUUGUAACUUGUGAUUGUAACCAAAUGCCCGAUAGAAACAGCAUUCUGGCUCACAGUUUCAAAGGGCUCAGUCCAUAGCUGCCUGACUCUGUGUUUCUAGGCCUUUCUUGAGGCAAGUGUUCAUCAUGAUAGUGUGAGGGUGAGGAGGAGUUUCUUCAUGGCAAACAGGAAGCAAAGAGCAAUACAGGAAAAGGUCAGGGGCUCUUGCGGUCGCACUAGUGUGGAAUUCUCGGGUGUCAAGG
B4: ENSMUSG00000061578.1222|Ksr2|31:35;225:229 (ssRNA)
RNA: GGGAGUUCUACAGUCCGACGAUCGCUUCGAUAUCCGCAUGCUAGAAUGAGCCGCUGGGAUAUUGACAUGGAGAACACAUGAUGGAAAAAGCCUCCACACCCAACAUAACUCUCCAGAGAGAUAUUGAAAGUGAUGGGCAGAGAGUCUGACAAUGACCCAGGGGUCAUUGUGAGUCCUAGGCUGAAUCUGUAAUGGGGUCCAAAGUGCAGGAGAGACUGCAUUCACCUUGUUGGUGGGGUGGGGCUUCUUUCAUUACUUUAAGUAUCUCAUACGGCUUGAGGCAUGGGAAACAGCACCUUGUCUCUCUUGCGGUCGCACUAGUGUGGAAUUCUCGGGUGUCAAGG
B5: ENSMUSG00000022095.104|Fam160b2 (ssRNA)
RNA: GGGAGUUCUACAGUCCGACGAUCGCUUCGAUAUCCGCAUGCUAGCUGUUGCAAAAUUCCCAACUGCCUCCUGGCAGAGGCCCAAAGUAUGCUCUGCGCCCAGGCGGGGGCAGCUGCUAACAAGAGCCCUGGCGCAGCUGCAGCCAGGGCAGGCGAGAGCCUUGGAGCUGGGUGCCAGGCUCCAGCUCCAGCUCCAGCUGGUUCCUCUCUGGCGCCUUCUGAACCCGUCUCAGCAAGUCCGAAACACCUGGGCAGAGAGGUCAUUGACCAGGGAUGGGGGCCCUUGCCCUCUGAAUCCUGCCCACUCUUGCGGUCGCACUAGUGUGGAAUUCUCGGGUGUCAAGG
B6: ENSMUSG00000061578.919|Ksr2|82:86 (ssRNA)
RNA: GGGAGUUCUACAGUCCGACGAUCGCUUCGAUAUCCGCAUGCUACAAUUCUACCCAUGACAGACAUGUCCCAUCCAUGAGCCCAGAUAGUCAAAGACUUCAGCACAAGGGUGUUUAGAGUAGGCACACACGAAGUAUCAAUAAGGUUAUUGAGAUGAGGAUUUAGAAAGAUCCAUGUAUAAAAGGUCUAGAAGGAUGAAGAUCUAAAACAAGAAGACUGCAUGUUAACGCUCCUGCCACUGUUGCCCCUUCCUUUACCCUUGGCAGACAUUGCUAAUCAAUCUCAGCACAGUUUCCAACCACAGCUCUUGCGGUCGCACUAGUGUGGAAUUCUCGGGUGUCAAGG
B7: ENSMUSG00000061578.806|Ksr2 (ssRNA)
RNA: GGGAGUUCUACAGUCCGACGAUCGCUUCGAUAUCCGCAUGCUACCUCUCUCCAAUCUUUACCUUUGCCUCUACUAGAUGAUCUUGCAUCUGUCUUUGUGGGACUCUUUUUAUGAGGAACCAGUCCUGUUGAAUCGGGGUGCUCUGUAUUAGUUAUUUUUGUAACUUGUGAUUGUAACCAAAUGCCCGAUAGAAACAGCAUUCUGGCUCACAGUUUCAAAGGGCUCAGUCCAUAGCUGCCUGACUCUGUGUUUCUAGGCCUUUCUUGAGGCAAGUGUUCAUCAUGAUAGUGUGAGGGUGAGGAGCUCUUGCGGUCGCACUAGUGUGGAAUUCUCGGGUGUCAAGG
B8: ENSMUSG00000043670.134|Diras1 (ssRNA)
RNA: GGGAGUUCUACAGUCCGACGAUCGCUUCGAUAUCCGCAUGCUACCUGGCCACCCCGAGUACCACCUCUGGAAUAGCAGACGCCCACAGCACAAGCCCAGGACUGUCCCUUCAGGGGAGGCACACUGGAACCCUGAACUUGGAGUGUGGAGUGGCUGCCUGGACACUGCCCACCUGGACACCAGCCUUCUGCUGAGAUAGAGACCUUGGCACAGUGGCACCUCGACAGCCACCCCGACUGGGGGUUUGGGGUGCUGAGGGUGGGGUGCCCAGCUGAGAGUCUAUCAGCAAAGUCCCUGUGUGCGCUCUUGCGGUCGCACUAGUGUGGAAUUCUCGGGUGUCAAGG
B9: ENSMUSG00000058297.456|Spock2|123:127 (ssRNA)
RNA: GGGAGUUCUACAGUCCGACGAUCGCUUCGAUAUCCGCAUGCUAUCACACAGGUCAGAUUAUUGUCGGUCCUGCGGGCCUCAUCCUUGAAUAAGCUGCCUGCCCAGUUCCUCCAUCCGUGUUCCUGCCUGCUCCCGUUCCCUUGUUGCGGGCAGGAGAGGUAGGGCACACAUGGAAAGAGUUCAACCAAAUUACGGCAGCACCACAUCUUGCCGAGCCCUGGAGCUGCCCUACUAAGAGCCUCCUUAGCCCUGGGUGCUGGGAAGGAUGGUGUACGUUGGGGAAGUUUGAGGUUGGAGAGAGUACUCUUGCGGUCGCACUAGUGUGGAAUUCUCGGGUGUCAAGG
B10: ENSMUSG00000043670.215|Diras1 (ssRNA)
RNA: GGGAGUUCUACAGUCCGACGAUCGCUUCGAUAUCCGCAUGCUAGUGUCUGUCUUGGGAUGGGGUGUUCUUGCACCACUUUGUGUUCUUAGUGAGACCACAGUGUAAGUGGCCGUGUGUGUGUGUGGGGGGGGGCACCUAGACAUUGUGGUGUGUCUGUAUGGCUCUGUGUUUUCAGGGGUGGGUGACACAGGCCUGUCUGAUGAGCACCAGGUCUGUUCCAGGCUGUGGCAAGCUGGCUCCUGGCUCAGAAGUGACAAAGCUGCAGUACAGAGGCCUCAGUGUGAGGUCAUCACCUCACAGUGCUCUUGCGGUCGCACUAGUGUGGAAUUCUCGGGUGUCAAGG

Whole data set: some 9,900 sequences, median “r (bound/input frequency ratio)” near 0.7, cut for the highest 2% near 6.5. This is one part of a sample in which the highest values are shown more often than they occur.

Sequence of TDP-43 (Q13148 whole entry): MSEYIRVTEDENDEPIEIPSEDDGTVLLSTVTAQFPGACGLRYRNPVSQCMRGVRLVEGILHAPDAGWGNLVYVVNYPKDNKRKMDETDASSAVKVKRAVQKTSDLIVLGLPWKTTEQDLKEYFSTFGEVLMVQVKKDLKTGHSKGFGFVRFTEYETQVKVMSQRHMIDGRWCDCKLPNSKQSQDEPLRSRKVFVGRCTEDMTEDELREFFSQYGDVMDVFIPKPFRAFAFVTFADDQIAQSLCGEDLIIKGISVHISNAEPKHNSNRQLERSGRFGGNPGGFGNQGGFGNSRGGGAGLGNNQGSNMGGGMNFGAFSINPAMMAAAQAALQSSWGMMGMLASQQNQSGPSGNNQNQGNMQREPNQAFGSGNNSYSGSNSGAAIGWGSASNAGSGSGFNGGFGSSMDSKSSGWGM

The experiment addresses TDP-43 (Homo sapiens, UniProt Q13148 1-414). Description: RNA Bind-n-Seq with designed 260-mer pool; 25 mM Tris-HCl, 150 mM KCl, 3 mM MgCl2, BSA (printed 500 mg/mL), 20 units/mL SUPERase IN; pH not stated; 500 nM RNA pool, 1 h, 4 C; TDP-43 5, 50, 500 nM; high values mean tight binding. The settings on record: protein: recombinant; tags: SBP (GST cleaved off with PreScission; pGEX-GST-SBP). Put shortly: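 Duplicate measurements used two independent batches of recombinant SBP-tagged TDP-43, which was captured on streptavidin beads at 5, 50 or 500 nM. The beads were incubated with 500 nM of an in vitro-transcribed 260-nt 3′ UTR oligo pool for 1 h at 4 °C in 25 mM Tris-HCl, 150 mM KCl, 3 mM MgCl2, BSA and SUPERase IN. After washing, biotin elution, reverse transcription, PCR amplification and sequencing, binding was expressed as R: each oligo's normalized read abundance in the bound sample over its abundance in input.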
On to B1, for which the binding signal was 1.01 R (bound/input frequency ratio).
Consider B2, for which the binding signal is 1.85 R (bound/input frequency ratio).
For B3, the binding signal is 2.37 R (bound/input frequency ratio).
In the case of B4, the binding signal is 0.49 R (bound/input frequency ratio).
In the case of B5, the binding signal was 0.438 R (bound/input frequency ratio).
To B6 belongs 0.397 R (bound/input frequency ratio).
Turning to B7, the binding signal was 0.325 R (bound/input frequency ratio).
With B8, the binding signal is 0.868 R (bound/input frequency ratio).
B9: the binding signal is 0.829 R (bound/input frequency ratio).
For the molecule B10, the binding signal is 3.25 R (bound/input frequency ratio).
